compound: CN[C@@H]1C[C@H]2O[C@@](C)([C@@H]1OC)n1c3ccccc3c3c4c(c5c6ccccc6n2c5c31)C(=O)NC4 [staurosporine]; assay: log2 fold change of tryptic peptide abundance, ligand vs vehicle (limited proteolysis) (log2 ratio); higher = more trypsin-susceptible (destabilized); details: ligand concentration: 20 uM; sample: mouse liver crude lysate; replicate design: treated separately

Chain of UniProt P31938 (P31938 whole entry): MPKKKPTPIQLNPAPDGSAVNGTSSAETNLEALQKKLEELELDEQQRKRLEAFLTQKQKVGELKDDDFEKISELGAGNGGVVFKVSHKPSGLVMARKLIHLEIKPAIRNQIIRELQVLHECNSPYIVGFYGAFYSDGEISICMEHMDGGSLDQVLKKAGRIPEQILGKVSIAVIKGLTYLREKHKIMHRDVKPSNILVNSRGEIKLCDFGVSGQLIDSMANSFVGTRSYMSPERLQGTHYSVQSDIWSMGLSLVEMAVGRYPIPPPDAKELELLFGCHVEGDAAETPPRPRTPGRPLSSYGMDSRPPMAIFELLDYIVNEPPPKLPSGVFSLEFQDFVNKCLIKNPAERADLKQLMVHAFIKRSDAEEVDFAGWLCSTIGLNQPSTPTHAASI
Chain of UniProt P30681 (P30681 whole entry): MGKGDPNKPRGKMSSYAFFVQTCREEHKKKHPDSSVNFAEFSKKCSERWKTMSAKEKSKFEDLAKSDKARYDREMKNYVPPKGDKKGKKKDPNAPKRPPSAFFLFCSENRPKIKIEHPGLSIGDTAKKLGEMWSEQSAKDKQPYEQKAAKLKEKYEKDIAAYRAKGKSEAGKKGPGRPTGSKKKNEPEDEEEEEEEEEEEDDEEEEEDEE
Chain of UniProt Q04899 (Q04899 whole entry): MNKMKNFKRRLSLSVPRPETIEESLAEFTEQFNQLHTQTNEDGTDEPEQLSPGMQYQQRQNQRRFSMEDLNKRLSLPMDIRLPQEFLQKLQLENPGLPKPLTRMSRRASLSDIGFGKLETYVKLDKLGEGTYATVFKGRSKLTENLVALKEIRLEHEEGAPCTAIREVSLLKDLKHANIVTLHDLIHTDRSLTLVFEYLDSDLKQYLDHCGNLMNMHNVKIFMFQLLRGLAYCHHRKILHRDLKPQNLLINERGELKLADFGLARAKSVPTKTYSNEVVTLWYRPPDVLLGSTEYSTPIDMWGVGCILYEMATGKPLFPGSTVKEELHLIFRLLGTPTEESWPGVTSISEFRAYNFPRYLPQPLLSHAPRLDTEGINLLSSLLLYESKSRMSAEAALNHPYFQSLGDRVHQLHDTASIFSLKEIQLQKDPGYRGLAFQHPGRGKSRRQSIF
Chain of UniProt P36552 (P36552 whole entry): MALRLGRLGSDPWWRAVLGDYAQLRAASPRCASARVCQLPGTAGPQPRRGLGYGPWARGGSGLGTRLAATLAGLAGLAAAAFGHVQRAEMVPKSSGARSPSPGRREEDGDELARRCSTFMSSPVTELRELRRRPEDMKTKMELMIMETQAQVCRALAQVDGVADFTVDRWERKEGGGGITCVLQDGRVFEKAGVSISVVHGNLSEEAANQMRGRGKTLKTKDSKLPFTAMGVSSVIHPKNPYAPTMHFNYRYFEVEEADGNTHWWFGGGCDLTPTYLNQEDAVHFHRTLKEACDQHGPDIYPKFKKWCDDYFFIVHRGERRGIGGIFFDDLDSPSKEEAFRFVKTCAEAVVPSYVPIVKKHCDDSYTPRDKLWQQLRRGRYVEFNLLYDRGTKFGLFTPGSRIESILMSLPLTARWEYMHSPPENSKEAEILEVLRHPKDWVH
Chain of UniProt Q8JZR0 (Q8JZR0 whole entry): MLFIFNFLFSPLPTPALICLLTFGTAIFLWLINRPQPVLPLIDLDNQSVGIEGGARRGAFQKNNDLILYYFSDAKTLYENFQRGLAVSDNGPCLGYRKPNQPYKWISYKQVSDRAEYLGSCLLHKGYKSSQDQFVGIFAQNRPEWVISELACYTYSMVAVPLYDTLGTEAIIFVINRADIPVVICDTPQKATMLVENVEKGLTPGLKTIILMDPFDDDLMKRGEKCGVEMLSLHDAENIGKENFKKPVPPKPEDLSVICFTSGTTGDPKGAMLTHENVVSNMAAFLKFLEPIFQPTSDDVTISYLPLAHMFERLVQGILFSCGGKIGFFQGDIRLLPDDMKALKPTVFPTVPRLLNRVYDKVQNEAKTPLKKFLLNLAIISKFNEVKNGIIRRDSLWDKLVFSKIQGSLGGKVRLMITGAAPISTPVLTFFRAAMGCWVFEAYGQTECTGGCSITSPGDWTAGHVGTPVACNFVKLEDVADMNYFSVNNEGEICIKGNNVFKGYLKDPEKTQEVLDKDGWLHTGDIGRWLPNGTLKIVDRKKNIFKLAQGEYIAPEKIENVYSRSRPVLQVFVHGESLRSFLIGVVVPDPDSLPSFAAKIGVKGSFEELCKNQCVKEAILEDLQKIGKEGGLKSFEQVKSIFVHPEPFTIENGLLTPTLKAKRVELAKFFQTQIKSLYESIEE
Chain of UniProt P43883 (P43883 whole entry): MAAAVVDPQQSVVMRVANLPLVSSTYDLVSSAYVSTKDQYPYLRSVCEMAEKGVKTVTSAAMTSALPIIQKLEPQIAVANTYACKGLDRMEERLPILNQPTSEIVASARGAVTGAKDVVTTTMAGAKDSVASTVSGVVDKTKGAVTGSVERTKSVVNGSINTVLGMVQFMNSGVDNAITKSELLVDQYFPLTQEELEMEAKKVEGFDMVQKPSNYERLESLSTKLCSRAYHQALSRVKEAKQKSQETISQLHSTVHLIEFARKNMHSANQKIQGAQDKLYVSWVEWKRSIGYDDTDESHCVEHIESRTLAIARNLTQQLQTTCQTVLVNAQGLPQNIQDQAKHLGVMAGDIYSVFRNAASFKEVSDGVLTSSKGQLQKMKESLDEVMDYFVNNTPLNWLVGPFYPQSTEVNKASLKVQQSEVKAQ
Chain of UniProt Q5M8N4 (Q5M8N4 whole entry): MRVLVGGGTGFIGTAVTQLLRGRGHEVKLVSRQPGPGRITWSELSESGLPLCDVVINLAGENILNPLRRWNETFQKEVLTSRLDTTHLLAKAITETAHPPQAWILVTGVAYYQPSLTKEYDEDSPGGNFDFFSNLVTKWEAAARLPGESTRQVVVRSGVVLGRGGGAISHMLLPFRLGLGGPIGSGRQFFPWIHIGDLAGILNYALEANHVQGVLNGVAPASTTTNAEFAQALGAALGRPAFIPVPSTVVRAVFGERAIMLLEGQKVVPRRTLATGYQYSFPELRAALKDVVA
Chain of UniProt Q64028 (Q64028 whole entry): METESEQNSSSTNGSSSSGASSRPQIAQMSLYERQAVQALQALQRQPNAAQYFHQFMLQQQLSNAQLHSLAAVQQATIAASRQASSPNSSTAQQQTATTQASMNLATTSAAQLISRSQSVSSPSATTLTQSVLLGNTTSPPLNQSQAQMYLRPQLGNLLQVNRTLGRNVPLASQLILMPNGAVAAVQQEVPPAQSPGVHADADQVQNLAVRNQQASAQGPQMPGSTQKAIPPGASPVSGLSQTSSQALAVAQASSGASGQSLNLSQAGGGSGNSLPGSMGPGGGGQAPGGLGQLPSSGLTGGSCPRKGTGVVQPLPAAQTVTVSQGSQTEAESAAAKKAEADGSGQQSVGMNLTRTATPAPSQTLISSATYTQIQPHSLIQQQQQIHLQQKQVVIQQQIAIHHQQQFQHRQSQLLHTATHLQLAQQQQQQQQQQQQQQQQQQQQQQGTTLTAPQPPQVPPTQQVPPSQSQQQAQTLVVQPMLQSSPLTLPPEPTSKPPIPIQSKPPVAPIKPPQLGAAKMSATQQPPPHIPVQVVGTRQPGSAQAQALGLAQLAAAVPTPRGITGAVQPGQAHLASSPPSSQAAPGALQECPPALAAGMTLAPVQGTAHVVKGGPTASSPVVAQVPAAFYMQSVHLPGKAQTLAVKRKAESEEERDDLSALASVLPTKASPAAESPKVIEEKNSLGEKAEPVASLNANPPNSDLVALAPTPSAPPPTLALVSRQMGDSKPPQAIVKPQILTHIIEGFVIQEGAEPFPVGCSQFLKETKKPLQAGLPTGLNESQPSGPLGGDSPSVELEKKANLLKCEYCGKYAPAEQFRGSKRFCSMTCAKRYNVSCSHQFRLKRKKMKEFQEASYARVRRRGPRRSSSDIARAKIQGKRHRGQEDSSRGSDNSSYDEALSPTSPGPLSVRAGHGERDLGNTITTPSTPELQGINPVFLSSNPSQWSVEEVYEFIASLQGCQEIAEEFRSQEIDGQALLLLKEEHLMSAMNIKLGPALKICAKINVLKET
Chain of UniProt Q9JIZ0 (Q9JIZ0 whole entry): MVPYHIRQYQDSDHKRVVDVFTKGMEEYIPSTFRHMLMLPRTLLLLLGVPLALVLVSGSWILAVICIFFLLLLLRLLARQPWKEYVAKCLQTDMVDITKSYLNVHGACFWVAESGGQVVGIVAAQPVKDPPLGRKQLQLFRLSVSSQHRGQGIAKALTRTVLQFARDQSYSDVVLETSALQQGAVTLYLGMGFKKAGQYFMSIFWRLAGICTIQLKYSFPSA
Chain of UniProt O88351 (O88351 whole entry): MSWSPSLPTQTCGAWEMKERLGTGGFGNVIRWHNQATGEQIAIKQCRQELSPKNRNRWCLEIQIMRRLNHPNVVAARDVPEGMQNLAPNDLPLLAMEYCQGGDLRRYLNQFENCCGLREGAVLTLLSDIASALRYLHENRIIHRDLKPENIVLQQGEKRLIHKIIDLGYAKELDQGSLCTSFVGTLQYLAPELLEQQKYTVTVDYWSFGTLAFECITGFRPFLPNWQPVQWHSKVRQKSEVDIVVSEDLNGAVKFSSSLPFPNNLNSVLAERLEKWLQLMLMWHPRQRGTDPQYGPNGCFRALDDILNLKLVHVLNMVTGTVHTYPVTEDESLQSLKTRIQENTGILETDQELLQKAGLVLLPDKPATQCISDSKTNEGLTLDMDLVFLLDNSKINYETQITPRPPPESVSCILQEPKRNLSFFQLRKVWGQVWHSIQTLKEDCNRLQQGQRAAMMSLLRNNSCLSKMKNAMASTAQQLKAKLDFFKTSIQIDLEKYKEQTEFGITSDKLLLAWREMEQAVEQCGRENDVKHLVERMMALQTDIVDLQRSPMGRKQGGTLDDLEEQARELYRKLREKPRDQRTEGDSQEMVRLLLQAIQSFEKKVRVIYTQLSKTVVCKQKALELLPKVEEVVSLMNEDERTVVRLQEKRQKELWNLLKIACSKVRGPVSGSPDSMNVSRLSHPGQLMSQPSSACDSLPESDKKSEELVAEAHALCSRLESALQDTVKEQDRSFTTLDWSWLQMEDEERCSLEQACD

Target | log2 fold change
UniProt Q9DC61 (peptide sequence: QVLATHSR, peptide start residue: 451) | -1.12
UniProt Q9QZD8 (peptide sequence: MTGMALQVVR, peptide start residue: 43) | 0.567
UniProt Q04735 (peptide sequence: LEHEEGAPCTAIR, peptide start residue: 154) | -2.38
UniProt P34928 (peptide sequence: AWFSEAFGK, peptide start residue: 70) | 0.496
UniProt Q9JHU3 (peptide sequence: HVETGEIVALKK, peptide start residue: 23) | -2.31
UniProt Q62393 (peptide sequence: GWQDVTATNAYK, peptide start residue: 125) | 0.581
UniProt O35469 (peptide sequence: QTILDVNLK, peptide start residue: 95) | -0.227
UniProt P31750 (peptide sequence: HPFLTALK, peptide start residue: 209) | -1.6
UniProt P30681 (peptide sequence: MSSYAFFVQTCREEHK, peptide start residue: 13) | -0.185
UniProt O88451 (peptide sequence: LWDQTSSEVK, peptide start residue: 225) | -0.709
UniProt Q6PF93 (peptide sequence: LQALLGDNEK, peptide start residue: 573) | -0.345
UniProt Q8CAQ8 (peptide sequence: ATEKQHIELALEK, peptide start residue: 423) | -1.29
UniProt O88351 (peptide sequence: DLKPENIVLQQGEKR, peptide start residue: 145) | -0.744
UniProt Q5M8N4 (peptide sequence: LGLGGPIGSGR, peptide start residue: 177) | -0.493
UniProt Q91VF2 (peptide sequence: TSNMENIK, peptide start residue: 105) | 0.598
UniProt Q9WVJ2 (peptide sequence: GSIDEVDKR, peptide start residue: 322) | -0.456
UniProt P22907 (peptide sequence: ELENALEKNEVDLVVHSLK, peptide start residue: 80) | -0.802
UniProt Q60855 (peptide sequence: DLKPENILVDRDFHIK, peptide start residue: 138) | 1.33
UniProt P43883 (peptide sequence: DQYPYLR, peptide start residue: 38) | 0.671

Target | log2 fold change
UniProt Q04899 (peptide sequence: HANIVTLHDLIHTDR, peptide start residue: 176) | -3.35
UniProt Q9JIZ0 (peptide sequence: LAGICTIQLK, peptide start residue: 207) | 0.276
UniProt O70291 (peptide sequence: DLKPENILLDDHGHIR, peptide start residue: 311) | -1.62
UniProt Q64028 (peptide sequence: PQIAQMSLYER, peptide start residue: 24) | 0.725
UniProt E9Q3L2 (peptide sequence: ACLSALSEVK, peptide start residue: 1763) | -0.812
UniProt Q61161 (peptide sequence: GLHHLHSQGK, peptide start residue: 123) | -1.65
UniProt P14246 (peptide sequence: HVLGVPLDDR, peptide start residue: 44) | 0.702
UniProt Q9DB41 (peptide sequence: GAAVNLTLVTPEK, peptide start residue: 68) | 0.677
UniProt Q80UW5 (peptide sequence: GAFGEVAVVR, peptide start residue: 80) | -1.9
UniProt E9Q414 (peptide sequence: LPQQIHHYLNASDWER, peptide start residue: 2117) | 0.422
UniProt Q9D2C7 (peptide sequence: MNIFDRK, peptide start residue: 1) | 0.348
UniProt Q8VCC2 (peptide sequence: LAELFTNQR, peptide start residue: 97) | -0.315
UniProt Q8JZR0 (peptide sequence: GYLKDPEK, peptide start residue: 503) | 0.616
UniProt P31938 (peptide sequence: VSHKPSGLVMAR, peptide start residue: 85) | -0.899
UniProt Q923T9 (peptide sequence: GAILTTMLVSR, peptide start residue: 302) | -0.876
UniProt Q8C050 (peptide sequence: VLGTGAYGK, peptide start residue: 53) | -1.37
UniProt P36552 (peptide sequence: NPYAPTMHFNYR, peptide start residue: 240) | -0.601
UniProt Q6ZWQ0 (peptide sequence: INDRWQHLFDVIGSR, peptide start residue: 5986) | 0.927
UniProt Q8R1Z9 (peptide sequence: LSCNHVFHEFCIR, peptide start residue: 249) | 1.08

Reference: the supplement of paper PMC12819154, “High-throughput peptide-centric local stability assay extends protein–ligand identification to membrane proteins, tissues and bacteria” (Nature Structural & Molecular Biology, 2025)
